Assay outcomes (PubChem BioAssay)
TDP1 cell noCPT: qHTS for Inhibitors of human tyrosyl-DNA phosphodiesterase 1 (TDP1): qHTS in cells in absence of CPT. Potency, µM (series often up to 46.2 µM), without a hit: at the highest dose activity change, negative = growth inhibition, hits mostly inhibitors. DT40 Tdp1-/- hTDP1 cells, no CPT, ATP luminescence, 48 h. 420,000 compounds, 15% hits; also: nearly all actives have a fitted effect of over 55% in size
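Camptothecin absent (DMSO only). Human TDP1-complemented DT40 knockout cells, 400 cells/well, 37 °C for minimum 48 hr; ATP measured via CellTiter-Glo, 30 min dark incubation, luminescence.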
DT40 TDP1 CPT: growth inhibition of DT40 Tdp1-/-;hTDP1 cells with camptothecin (screen for TDP1 inhibitors). chicken DT40 Tdp1-/-;hTDP1 cells + 20 nM CPT, ATP luminescence, 48 h. Potency, µM (titrated, usually from 46.2 µM), without a hit: top-dose activity change, negative = growth inhibition, usual class: inhibitors. 420,000 compounds, 12% hits; also: nearly all actives have a fitted effect of over 55% in size
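Chicken DT40 Tdp1-/- cells complemented with human TDP1, 400 cells/well, exposed to compounds plus 20 nM camptothecin for at least 48 h at 37 C; viability read as ATP content by CellTiter-Glo luminescence.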
RORg inh: blocks mouse ROR gamma transcriptional activity | P51450 | Potency, µM (titrated, usually from 53.6 µM), for the others: at the highest dose activity change, negative = inhibition, most hits filed as inhibitors | Drosophila S2 Gal4-RORgamma UAS-luciferase reporter, 20 h | AID 2551 | 310,000 compounds, 5.4% hits; also: nearly all actives have a fitted effect of over 60% in size
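Drosophila S2 cells stably expressing Gal4-DBD/mouse RORγ fusion under metallothionein promoter plus UAS-luciferase; compound 1 h, then 700 uM CuSO4 induction for 20 h at ambient temperature; inhibition read as reduced luminescence.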
ALOX12 inh: blocks human arachidonate 12S-lipoxygenase; P18054; purified 12hLO, xylenol orange hydroperoxide absorbance; Potency, µM (titrated, usually from 108 µM), without a hit: at the highest dose activity change, negative = inhibition, usual class: inhibitors; 580,000 compounds, 1.1% hits
Target sequence (P18054 whole entry, looked up): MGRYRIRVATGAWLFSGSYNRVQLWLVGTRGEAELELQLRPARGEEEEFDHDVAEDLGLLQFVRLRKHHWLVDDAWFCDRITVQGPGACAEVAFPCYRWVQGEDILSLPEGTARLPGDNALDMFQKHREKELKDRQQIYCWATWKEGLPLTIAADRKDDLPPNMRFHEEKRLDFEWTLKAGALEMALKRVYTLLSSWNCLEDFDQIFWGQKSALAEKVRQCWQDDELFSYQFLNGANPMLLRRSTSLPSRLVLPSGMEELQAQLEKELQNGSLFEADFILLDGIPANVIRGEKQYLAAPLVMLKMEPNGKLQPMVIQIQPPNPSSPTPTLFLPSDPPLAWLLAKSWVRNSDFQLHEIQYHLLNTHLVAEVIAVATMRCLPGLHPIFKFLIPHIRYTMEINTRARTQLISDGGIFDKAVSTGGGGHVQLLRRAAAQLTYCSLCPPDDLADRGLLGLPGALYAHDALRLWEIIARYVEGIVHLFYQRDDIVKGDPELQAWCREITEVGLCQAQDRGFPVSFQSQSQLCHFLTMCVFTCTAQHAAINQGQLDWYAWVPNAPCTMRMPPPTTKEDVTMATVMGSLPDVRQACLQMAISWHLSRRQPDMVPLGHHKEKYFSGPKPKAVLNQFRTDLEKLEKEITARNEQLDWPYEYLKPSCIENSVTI
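Purified human 12hLO (150 nM final) in 25 mM Hepes, 0.01% Triton X-100, pH 7.0 was preincubated 15 min at room temperature with compound. Then 40 uM arachidonic acid was added, 30 min. Hydroperoxide was read by Fe-XO absorbance ratio 573/405 nm.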
ELG1 DNA repair: blocks ELG1-dependent DNA repair in HEK293T cells; Potency, µM (series often up to 46.1 µM), for the others: at the highest dose activity change, negative = inhibition, most hits filed as inhibitors; 330,000 compounds, 2.3% hits; HEK293T ELG1-luciferase reporter, luminescence, 16 h; DNA damage induced by 5-fluorouridine; AID 504467; also: nearly all actives have a fitted effect of over 55% in size
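HEK293T cells expressing luciferase-tagged ELG1 (2,000/well) received 5-Fluorouridine plus compound or DMSO for 16 hr at 37 °C. Luciferase was read by ONE-Glo luminescence after 30 min at room temperature.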
VP16 counter: Gal4-VP16 reporter inhibition counter-screen | Drosophila S2 Gal4-VP16 UAS-luciferase, luminescence, 20 h | Potency, µM (doses to about 53.6 µM), for inactives: at the top dose activity, negative = inhibition, hits mostly inhibitors | 310,000 compounds, 3.5% hits | AID 2546;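 also: Gal4-VP16 expression switched on by copper sulfate through the metallothionein promoter; nearly all actives have a fitted effect of over 50% in size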
* = called active by the depositor; i = inactive; ? = inconclusive; . = not tested or not shown; [ ] = dose if it differs, or a comment. Only some compounds are listed: those with a hit (about 15% of all), similar ones and a draw of the others. Calls follow the shape of the dose curve; as a rule, active = well fitted curve in the direction sought with a large enough effect; inconclusive = small, poorly fitted or top-dose-only effect, or another doubt; inactive = no such curve, though single readings can be large; an effect the other way counts as inactive or inconclusive. % is scaled to controls: 0 for no effect and ±100 for the full control effect; potency is read from the fitted curve at half-maximal effect.

SMILES | TDP1 cell noCPT | DT40 TDP1 CPT | RORg inh | ALOX12 inh | ELG1 DNA repair | VP16 counter
CC[C@@H]1Cc2[nH][nH]c(=O)c2[C@@H](c2ccc(F)cc2)O1 | ? | 2% | . | 0% | . | .
COc1ccc(NC(=O)CSc2cc(-c3ccccc3)nc(C)n2)cc1 | -50% | ? | . | -29% | . | .
Cc1cc(C)cc(NC(=O)N2CCC(c3nc4ccccc4o3)CC2)c1 | -27% | ? | 6%[0.365 µM] | 0% | -16% | .
Cc1cc(C(=O)N2CCC(N3C[C@H](O)C[C@H]3C(=O)NC3CCCCC3)CC2)nn1C | . | . | . | 30% | . | .
CCc1ccc(C(=O)c2cn(CC(=O)Nc3ccc(Cl)cc3)c3cc4c(cc3c2=O)OCO4)cc1 | 16µM* | 15µM* | . | -25% | . | .
CCCOc1cccc(-c2cc(C(=O)N/N=C/c3cccnc3)c3ccccc3n2)c1 | 8.2µM* | 9.2µM* | 8% | 114% | 16µM* | 9%
CCOC(=O)C1=CCN(S(=O)(=O)c2ccccc2Cl)C1c1ccccc1 (centres undefined) | 23µM* | ? | . | -23% | . | .
CCn1nc(-c2ccc(C)c(S(=O)(=O)NCc3ccc(C)cc3)c2)c2c(c1=O)CCCC2 | . | . | . | 0% | . | .
COC(=O)c1ccccc1NC(=S)NC(C)=O | 1% | -13% | ? | ? | ? | 22%
c1ccc(CNc2nc(-c3ccccc3)nc3ccccc23)cc1 | -20% | -18% | 17% | 22% | -9% | -6%
c1ccc2c(c1)CC(N1CCCCC1)c1ccccc1N2 (centres undefined) | -7% | -8% | -34% | -10% | 15% | 1%
CC(C)c1cc(=O)oc2cc(OCC(=O)Nc3ccc(C(N)=O)cc3)ccc12 | . | . | . | 0% | . | .
CC(=O)Nc1cccc(C(=O)/C=C/c2cccs2)c1 | 21µM* | ? | 4% | -2% | 7% | -15%
COc1ccc(NS(=O)(=O)c2c(C)cc(C)cc2C)cc1 | ? | ? | -20% | 36% | ? | ?
COc1ccc(C(=O)NN(C)c2nc(-c3ccccc3)nnc2C(F)(F)F)cc1 | 16µM* | ? | -10% | -21% | -19% | -13%
O=C(O)/C=C/C(=O)Nc1ccc(N2CCOCC2)cc1 | . | . | . | 32µM* | . | .
Cc1cc(C)n(-c2cccc(C(=O)NCC3Cc4cccc(-c5ccccn5)c4O3)c2)n1 (centres undefined) | 12µM* | ? | . | 7% | . | .
CC(C)(C)c1ccc(C(=O)NC(=S)Nc2ccc(N3CCOCC3)cc2)cc1 | -26% | -25% | 4.5µM* | ? | ? | 7.1µM*
CN(C)CCNCc1ccc(-c2ccccc2)o1 | . | . | . | 9% | . | .
Cc1ccc(CN2CCCn3nc(C(=O)NCc4cc(C)ccc4C)cc3C2=O)cc1 | 16µM* | 15µM* | . | 0% | . | .
Cc1cc(C)cc(NC(=S)NCCC(c2ccccc2)c2ccccc2)c1 | . | . | . | -9% | . | .
COc1ccc2nc(NCCCNC(=O)c3cc(OC)c(OC)c(OC)c3)c(C#N)cc2c1 | -16% | -28% | -9% | -23% | 16µM* | -11%
O=C1C=C(c2ccc(Oc3ccccc3)cc2)C[C@@H](c2ccc(F)cc2)C1 | ? | 18µM* | . | 2% | -10% | .
CC(=O)Nc1cnc(NC(=O)c2cccc(F)c2)cc1C | 0% | -12% | 4µM* | -18% | ? | ?
CN1CCC(Nc2ncc3ncnc(Nc4ccc(F)c(Cl)c4)c3n2)CC1 | 21µM* | ? | 7% | ? | . | -6%
SMILES | TDP1 cell noCPT | DT40 TDP1 CPT | RORg inh | ALOX12 inh | ELG1 DNA repair | VP16 counter
COc1ccc(C2NC(=O)NC3=C2C(=O)N(Cc2ccccc2)C3)cc1OC (centres undefined) | . | . | . | -40% | . | .
CCOc1ccccc1N(CC)C(=O)c1nn(C)c2c1CSc1ccccc1-2 | ? | 26µM* | -11% | -1% | 9.2µM* | -1%
CCCC(=O)Nc1nnc(Cc2ccccc2F)s1 | . | . | . | 3% | . | .
CC(NC(=O)c1ccsc1)C1CCCO1 (centres undefined) | . | . | . | -18% | . | .
Cc1ccccc1C(C)NC(=O)CCC(=O)c1ccc2c(c1)CCC2 (centres undefined) | . | . | . | 3% | . | .
C[n+]1cc(C(=O)N2CCCCC2)ccc1/C=C/c1c[nH]c2ccccc12 | -9% | 0% | 1% | 20µM* | 3% | -6%
Cc1ccc2c(C)nc(Nc3nc(C)cc(=O)[nH]3)nc2c1 | . | . | . | -25% | . | .
COc1cc(NC(=O)c2cc(-c3cc(F)ccc3OC(C)C)n[nH]2)cc(OC)c1OC | 16µM* | ? | . | 13% | . | .
CCc1cc2c(=O)c(-c3nc4ccccc4n3C)coc2c(CN2CCCC(C)C2)c1O (centres undefined) | 9.2µM* | ? | 0% | 18% | -5% | 9%
c1ccc(-c2c3ccccc3nc3[nH]c4ccccc4c23)cc1 | ? | ? | 11µM* | . | 5% | ?
Cc1ccc(Cl)cc1N(C)C(=O)c1cnc(N2CCOCC2)c2ccccc12 | ? | ? | . | 1% | . | .
COc1ccc(/C=C2\SC(=S)N(CCC(=O)NCCCN3CCOCC3)C2=O)cc1 | ? | -16% | 9% | -24% | -5% | 19%
Cc1cc(C)c(NC(=O)CN(C2CCCCC2)C2CCCCC2)c(C)c1 | 16µM* | 23µM* | 3% | -5%[57.4 µM] | 5% | -6%
CCOc1cc(C)ccc1OCc1nnc(SCC(=O)NC2CCCCC2)n1C | . | . | . | 15% | . | .
O=C(NCC(c1ccco1)N1CCc2ccccc2C1)c1ccc([N+](=O)[O-])cc1 (centres undefined) | 23µM* | ? | . | . | ? | .
N#C/C(=C\c1ccc(OCc2ccccc2)cc1)c1ccccc1 | . | . | . | 5% | . | .
S=C(NCC1CCCO1)N1CCN(c2nc(-c3ccccc3)cs2)CC1 (centres undefined) | ? | ? | 40% | 1% | 23µM* | -1%
